TSHR antagonist: Antagonists of the Thyroid Stimulating Hormone Receptor: HTS campaign | Thyrotropin receptor (Homo sapiens), P16473 | TSHR-expressing cells, TSH-stimulated cAMP HTRF, 2 h; hits give low values | activity change, negative = inhibition, % at 11.5 µM | 0.2% of 330,000 active | AID 504810, 2011;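 active means activity change below a set negative limit, meaning inhibition stronger than a set level, cut at about -70% in these data; inconclusive means activity change between two set negative limits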
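Cell-based HTRF cAMP assay; TSHR cells + compound, TSH EC80 (4nM final), 2 h, 37 deg C. Lysis with anti-cAMP cryptate and cAMP-d2, 30 min RT, read 665/620 nm.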
VP16 counter: VP16 counterscreen qHTS for inhibitors of ROR gamma transcriptional activity | Drosophila S2 Gal4-VP16 UAS-luciferase, luminescence, 20 h | Potency, µM (top dose mostly 53.6 µM), without a hit: at the top dose activity, negative = inhibition, usual class: inhibitors | 3.5% of 310,000 active;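 further: Gal4-VP16 expression switched on by copper sulfate through the metallothionein promoter; potency means the concentration at half of the fitted maximal effect; nearly all actives have a fitted effect of over 50% in size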
ELG1 repair inh: qHTS screen for small molecules that inhibit ELG1-dependent DNA repair in human embryonic kidney (HEK293T) cells expressing luciferase-tagged ELG1 | HEK293T ELG1-luciferase reporter, luminescence, 16 h; DNA damage induced by 5-fluorouridine | Potency, µM (doses to about 46.1 µM), for the others: at the highest dose activity change, negative = inhibition, hits mostly inhibitors | 2.3% of 330,000 active; further: potency means the concentration at half of the fitted maximal effect; nearly all actives have a fitted effect of over 55% in size
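Luminescence from the luciferase reporter, measured 30 min after ONE-Glo reagent at room temperature, was the read-out. Beforehand, 2,000 cells per well were exposed for 16 hr at 37 °C to 5-fluorouridine together with compound or vehicle.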
RORgamma inh: qHTS for inhibitors of ROR gamma transcriptional activity; Nuclear receptor ROR-gamma (Mus musculus), P51450; Drosophila S2 Gal4-RORgamma UAS-luciferase reporter, 20 h; 5.4% of 310,000 active; Potency, µM (highest dose often 53.6 µM), for inactives: at the top dose activity change, negative = inhibition, actives largely listed as inhibitors; further: potency means the concentration at half of the fitted maximal effect; nearly all actives have a fitted effect of over 60% in size
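Using a luciferase readout, inhibitors were identified by reduced reporter activity in Drosophila cells coexpressing a copper-inducible Gal4–ROR gamma fusion and UAS-driven Photinus luciferase, incubated 20 hr after 700 uM copper sulfate.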
B2AR arrestin: qHTS assay of beta-arrestin-biased ligands of beta2-adrenergic receptor; Beta-2 adrenergic receptor (Homo sapiens), P07550; beta-arrestin recruitment to beta2AR, cell-based reporter; Potency, µM (top dose mostly 46.1 µM), for the others: at the highest dose activation, usual class: activators; 0.02% of 330,000 active; AID 492947, 2010;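 further: potency means the concentration at half of the fitted maximal effect; 0% = DMSO controls and full agonism = EC100 isoproterenol or metaproterenol; nearly all actives have a fitted effect of over 65% in size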
Target sequence (P07550 whole entry, looked up): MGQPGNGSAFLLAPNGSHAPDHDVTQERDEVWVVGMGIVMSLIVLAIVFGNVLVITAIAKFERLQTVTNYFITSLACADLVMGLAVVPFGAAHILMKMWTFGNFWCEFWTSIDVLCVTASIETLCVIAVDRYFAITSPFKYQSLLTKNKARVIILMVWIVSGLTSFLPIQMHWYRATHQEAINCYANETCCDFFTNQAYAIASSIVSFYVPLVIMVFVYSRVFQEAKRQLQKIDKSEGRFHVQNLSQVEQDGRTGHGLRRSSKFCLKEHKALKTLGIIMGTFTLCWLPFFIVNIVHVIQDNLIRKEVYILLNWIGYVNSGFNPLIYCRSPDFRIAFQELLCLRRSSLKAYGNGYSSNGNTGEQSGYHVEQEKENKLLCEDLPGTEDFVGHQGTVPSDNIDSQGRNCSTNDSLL
Starred values were filed as active, the others as inactive; [ ] = dose if it differs, or a comment. Compounds with a hit are over-represented: about 7.5% of the library has one in this group of screens. Unless noted, the call rests on the fitted dose curve; in most records, active means well fitted curve in the direction sought with a large enough effect; inconclusive means small, poorly fitted or top-dose-only effect, or another doubt; inactive means no such curve, though single readings can be large; an effect the other way counts as inactive or inconclusive. Unless noted, on the % scale 0 is the no-effect control and ±100 the full control effect.

Results for CCOc1ccc(N(CC(=O)Nc2cccc(N(C)S(C)(=O)=O)c2)S(=O)(=O)c2ccccc2)cc1 ?
TSHR antagonist: -8; VP16 counter: -13%; ELG1 repair inh: 13µM*; RORgamma inh: 21%; B2AR arrestin: -1%

Results for C/C(=N\NC(=O)C12CCC(C)(C(=O)O1)C2(C)C)c1ccccc1O (centres undefined) ?
TSHR antagonist: -38; VP16 counter: 1.3µM*; ELG1 repair inh: 21µM*; RORgamma inh: 0.71µM*; B2AR arrestin: 1%

How did COc1ccc2nc(SCC(=O)NCC(F)(F)F)[nH]c2c1 do in these assays?
TSHR antagonist: 13; VP16 counter: -8%; ELG1 repair inh: 17%; RORgamma inh: 6%; B2AR arrestin: 0%

How did CCCCCCN do in these assays?
VP16 counter: -14%; RORgamma inh: -10%

How did Cc1ccc(-c2noc(C3CCN(C(=O)Nc4ccc(C#N)cc4)CC3)n2)o1 do in these assays?
TSHR antagonist: -10; VP16 counter: 1%; ELG1 repair inh: 26µM*; RORgamma inh: 14%[10 µM]; B2AR arrestin: 0%

What do the screens show for `CCOC(=O)C1=NN(c2ccccc2C)C2=NC(C)=C(C(=O)OC)C(c3cccs3)N12` (centres undefined)?
TSHR antagonist: -1; VP16 counter: -4%; ELG1 repair inh: inconclusive; RORgamma inh: 20%; B2AR arrestin: 0%

How did COc1cc(OC)c(NC(C)C(=O)N2CCCC2)cc1Cl (centres undefined) do in these assays?
TSHR antagonist: -1; VP16 counter: -2%; ELG1 repair inh: 2%; RORgamma inh: 11%; B2AR arrestin: 0%

What do the screens show for `O=C(Nc1cccc(Br)c1)c1ccc(Cl)c(S(=O)(=O)N2CCOCC2)c1`?
TSHR antagonist: -49; VP16 counter: -13%; ELG1 repair inh: 16µM*; RORgamma inh: -4%; B2AR arrestin: 0%

Results for O=C(N/N=C/c1cc2c3c(c1O)CCCN3CCC2)c1ccccc1O ?
TSHR antagonist: -23; VP16 counter: 20µM*; ELG1 repair inh: inconclusive; RORgamma inh: inconclusive; B2AR arrestin: -1%

How did S=C(c1ccc(N2CCCC2)cc1)N1CCCCC1 do in these assays?
TSHR antagonist: -10; VP16 counter: inconclusive; ELG1 repair inh: inconclusive; RORgamma inh: 8.9µM*; B2AR arrestin: -1%

How did O=C(N/N=C/C=C\c1ccccc1[N+](=O)[O-])c1cc(-c2ccc3ccccc3c2)n[nH]1 do in these assays?
TSHR antagonist: -1; VP16 counter: 4.5µM*; ELG1 repair inh: 15%; RORgamma inh: 3.2µM*; B2AR arrestin: 0%

Results for COc1ccc(Cn2nnnc2C(C(C)C)N2CCN(c3ccccc3OC)CC2)cc1 (centres undefined) ?
TSHR antagonist: -86*; VP16 counter: -25%; ELG1 repair inh: inconclusive; RORgamma inh: 4%; B2AR arrestin: 0%

How did Cc1ccc(C(=O)N2CC(C)SC2=Nc2cccc(S(=O)(=O)N(C)C)c2)cc1 (centres undefined) do in these assays?
TSHR antagonist: -3; VP16 counter: 19%; ELG1 repair inh: -17%; RORgamma inh: inconclusive; B2AR arrestin: 0%

How did O=C(NCC(=O)N1CCOCC1)c1ccccc1 do in these assays?
TSHR antagonist: -1; VP16 counter: -4%; ELG1 repair inh: inconclusive; RORgamma inh: 18%; B2AR arrestin: 0%

Results for Cc1c(C(=O)NCc2ccccn2)oc2ccc(S(=O)(=O)N3CCC4(CC3)OCCO4)cc12 ?
TSHR antagonist: -33; VP16 counter: -10%; ELG1 repair inh: inconclusive; RORgamma inh: inconclusive; B2AR arrestin: 0%

How did COc1ccc(NC(=O)c2ccc(NC(=O)c3cccs3)cc2)cc1 do in these assays?
TSHR antagonist: 30; VP16 counter: inconclusive; ELG1 repair inh: inconclusive; RORgamma inh: 7.1µM*; B2AR arrestin: 0%

How did O=c1[nH]c(=O)n(-c2ccc(F)cc2)c2c1C(C(F)(F)F)(C(F)(F)F)N=C(c1ccc(F)cc1)N2 do in these assays?
TSHR antagonist: -36; VP16 counter: 16µM*; ELG1 repair inh: inconclusive; RORgamma inh: -26%; B2AR arrestin: -2%

Results for O=C(O)CCC(=O)Nc1ccc(SSc2ccc(NC(=O)CCC(=O)O)cc2)cc1 ?
TSHR antagonist: -2; VP16 counter: -5%; ELG1 repair inh: 1%; RORgamma inh: 14%; B2AR arrestin: -1%

How did COc1cc([N+](=O)[O-])cc(/C=N/NC(=O)CSc2nnc(-c3ccccc3)n2C)c1O do in these assays?
TSHR antagonist: -1; VP16 counter: 1%; ELG1 repair inh: inconclusive; RORgamma inh: -18%; B2AR arrestin: -1%

How did O=[N+]([O-])c1ccc(Cl)cc1Cl do in these assays?
VP16 counter: -5%; RORgamma inh: 3%

What do the screens show for `CCC#CCOCC(=S)Nc1ccccc1`?
VP16 counter: 1%; RORgamma inh: -6%

What do the screens show for `O=C(COc1ccccc1)NCc1n[nH]c(=S)n1-c1ccccc1`?
TSHR antagonist: 5; VP16 counter: 10%; ELG1 repair inh: 10%; RORgamma inh: -28%; B2AR arrestin: 0%

Results for CCCCN1C(=S)NC[C@@H]1Cc1cccc2ccccc12 ?
TSHR antagonist: -3; VP16 counter: 11µM*; ELG1 repair inh: 25%; RORgamma inh: 3.2µM*; B2AR arrestin: 0%

What do the screens show for `O=C(NCC1CCCO1)c1ccc(N2CCCCC2)nc1` (centres undefined)?
TSHR antagonist: 0; VP16 counter: 8%; ELG1 repair inh: inconclusive; RORgamma inh: inconclusive; B2AR arrestin: 0%

How did CC(C)CN1CN(Cc2ccco2)CNC1=S do in these assays?
TSHR antagonist: 22; VP16 counter: inconclusive; ELG1 repair inh: 11%; RORgamma inh: 2.2µM*; B2AR arrestin: 0%

How did CCOC(=O)c1nnn(CC(=O)N2N=C(c3ccccc3)CC2c2ccccc2)c1C(=O)OCC (centres undefined) do in these assays?
TSHR antagonist: -13; VP16 counter: -19%; ELG1 repair inh: 8%; RORgamma inh: 13µM*; B2AR arrestin: 0%

What do the screens show for `S=c1nc(C2CCCCC2)n(-c2ccccc2)[nH]1`?
TSHR antagonist: -2; VP16 counter: -4%; ELG1 repair inh: -26%; RORgamma inh: 2.8µM*; B2AR arrestin: -2%

What do the screens show for `Cc1ccc(SC2=C(C(=O)O)CCCC2)cc1`?
TSHR antagonist: 3; VP16 counter: -6%; ELG1 repair inh: -1%; RORgamma inh: 6%; B2AR arrestin: 0%

What do the screens show for `CCCn1c(=O)c2c(C(F)(F)F)cc(-c3ccco3)nc2n(CCC)c1=O`?
TSHR antagonist: 7; VP16 counter: 4%; ELG1 repair inh: 2%; RORgamma inh: -22%; B2AR arrestin: 0%

Results for Cc1nc(NC2CCCCC2)c2nc(-c3ccccc3)n(CCN3CCCCC3)c2n1 ?
VP16 counter: -10%; RORgamma inh: -4%

Screening results: PubChem BioAssay, National Center for Advancing Translational Sciences (NCATS)
